Screening results as filed in PubChem BioAssay.
CYP2C9 inhib: inhibitors of human CYP2C9; CYP2C9 Supersomes, luciferin-H conversion, luminescence; inhibition, % at 5 µM; 96,000 tested, 20% active; AID 777;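 active = blocking of liver enzyme CYP2C9 beyond about 50% at 5 µM, limit read from the data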
sEH activator: activators of human soluble epoxide hydrolase; P34913; activation, % at 2 µM; purified human sEH enzymatic activity, activator screen; 91,000 tested, 0.04% active; in the data active = activation above about 37%
sEH inh: soluble epoxide hydrolase (human) inhibition; P34913; 91,000 tested, 0.34% active; recombinant human sEH enzymatic activity assay; inhibition, % at 2 µM; in the data active = inhibition above about 80%
CYP2C19 activ: cytochrome P450 2C19 (human) activation; P33261; recombinant CYP2C19, luciferin-H EGE luminescence; stronger effect = higher value; 0 = fully inhibited enzyme, 1 = untreated enzyme; activation factor at 5 µM; 96,000 tested, under 10 active;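 active = activation factor of at least 2 at 5 µM in the primary screen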;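 note: 0 = wells with 2.5 mM tranylcypromine and 1 = vehicle-only wells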
Target sequence (P33261 whole entry, looked up): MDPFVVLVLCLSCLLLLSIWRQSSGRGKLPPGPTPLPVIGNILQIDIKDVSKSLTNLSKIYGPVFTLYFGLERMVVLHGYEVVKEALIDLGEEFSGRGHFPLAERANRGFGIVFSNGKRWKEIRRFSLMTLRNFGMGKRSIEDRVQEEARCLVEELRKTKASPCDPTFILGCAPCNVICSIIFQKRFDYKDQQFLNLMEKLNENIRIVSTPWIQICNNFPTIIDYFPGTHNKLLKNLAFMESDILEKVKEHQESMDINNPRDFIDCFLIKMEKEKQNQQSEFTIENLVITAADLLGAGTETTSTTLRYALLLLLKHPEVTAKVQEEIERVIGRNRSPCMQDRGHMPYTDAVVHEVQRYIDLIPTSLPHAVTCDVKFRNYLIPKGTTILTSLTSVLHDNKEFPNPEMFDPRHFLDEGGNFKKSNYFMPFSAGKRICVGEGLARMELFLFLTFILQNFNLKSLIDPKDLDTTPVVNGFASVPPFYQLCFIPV
CYP2C9 activ: activators of human CYP2C9. P11712. recombinant CYP2C9, luciferin-H conversion, luminescence; stronger effect = higher value; factor 1 = untreated enzyme, 0 = blocked. activation factor at 5 µM. 96,000 tested, 1.4% active;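 active = activation factor of 2 or more for CYP2C9 at a 5 µM dose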;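 note: 0 = sulfaphenazole-blocked wells and 1 = vehicle-only wells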
CYP2C19 inh: human CYP2C19 inhibition; P33261; CYP2C19 Supersomes, luciferin-H EGE luminescence, 30 min; inhibition, % at 5 µM; 96,000 tested, 21% active;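 active = CYP2C19 inhibition above a set limit at 5 µM in the primary screen, cut at about 50% in these data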;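 note: plate controls were negative control wells for no effect and 2.5 mM tranylcypromine positive control for full effect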
Active calls of the source: *; x = no result shown. Most compounds without a hit are left out; they make up all but 27% or so of the library.

SMILES	CYP2C9 inhib	sEH activator	sEH inh	CYP2C19 activ	CYP2C9 activ	CYP2C19 inh
COc1ccc(C)cc1NC(=O)NCCC1=CCCCC1	2	-9	7	0.2	1	83*
Cc1ccc(N2CC(C(=O)N3CCc4ccccc4C3)CC2=O)cc1 (stereo unspecified)	67*	x	x	0.6	0.3	37
CCOc1ccc(NC(=O)COC(=O)c2cccnc2)cc1	16	7	-5	0.9	0.8	13
CN(C)S(=O)(=O)c1ccc(C(=O)Nc2nc(-c3cccs3)cs2)cc1	2	x	x	1	1	2
COc1ccc(CCNc2ccncn2)cc1OC	67*	8	-8	0.1	0.3	94*
CCC(CC)NC(=O)C1CCN(S(=O)(=O)c2cccs2)CC1	41	0	2	0.8	0.6	24
CC(C)Cc1[nH]c(=O)c(C#N)c2c1COC(C)(C)C2	-10	-2	4	0.5	1.1	46
COC(=O)C(C)(C(=O)OC)c1ccc([N+](=O)[O-])cn1	-5	2	1	0.9	1	6
O=C(CCc1ccccc1)NC(NC(=S)Nc1cccc(Cl)c1)C(Cl)(Cl)Cl (stereo unspecified)	x	3	0	x	x	x
COc1ccc(-c2cc(=Nc3ccc(C)cc3)c3ccccc3o2)cc1	53*	-2	4	0.7	0.5	34
Cc1nn(-c2ccccc2)c(-c2ccccc2)c1C(=O)O	31	2	-2	1	0.7	-1
O=c1oc2ccccc2c(Nc2cccc3ccccc23)c1[N+](=O)[O-]	62*	29	-28	0.1	0.4	91*
CCOC(=O)C(C)c1n[nH]c(=O)c2ccccc12 (stereo unspecified)	3	1	-5	1	1	4
CCOC(=O)N1CCN(c2c(N3CCN(c4cccc(C(F)(F)F)c4)CC3)c(=O)c2=O)CC1	-2	-5	6	1	1	0
CCOC(Cn1c(CCCO)nc2ccccc21)OCC	-9	11	-11	0.9	1.1	9
CCCN1CCC(N(C)CCc2ccc(OC)c(OC)c2)CC1	-6	1	1	1.1	1.1	-8
Cc1ccc(S(=O)(=O)N(CC(=O)NC2CCCCCC2)c2ccccc2F)cc1	39	-4	3	0.9	0.6	9
CCOC(=O)c1c(C)nc2sccn12	-15	x	x	0.9	1.1	12
Cc1ccc(NC(=O)CC2S/C(=N/c3nccs3)N(C)C2=O)c(C)c1 (stereo unspecified)	98*	1	0	0	0	96*
Cc1ccccc1CSc1nc2c(c(=O)[nH]1)CCCC2	60*	25	-25	0.9	0.4	7
CCC(Sc1n[nH]c(=O)[nH]c1=O)C(=O)OCc1ccccc1 (stereo unspecified)	18	1	0	0.6	0.8	41
CCCCSC1(SCCCC)N=C(N)C2(C#N)C(c3ccccc3)NC(C)=C(C)C12C#N (stereo unspecified)	15	-5	5	0.4	0.9	57*
CCOC(=O)C1CCN(C(=O)CC(C)c2ccccc2)CC1 (stereo unspecified)	4	15	-15	0.8	1	19
COc1cccc(NC(=O)Nc2ccc3nsnc3c2)c1	64*	x	x	1	0.4	-1
Cc1cc(C)c2c(N)c(C(=O)N3CCN(c4ncccn4)CC3)sc2n1	42	6	-6	0.5	0.6	50*
SMILES	CYP2C9 inhib	sEH activator	sEH inh	CYP2C19 activ	CYP2C9 activ	CYP2C19 inh
Cc1onc(-c2ccccc2)c1C(=O)n1cccn1	7	4	-1	0.6	0.9	41
CC(=O)Nc1cccc(NC(=O)c2c(-c3c(Cl)cccc3Cl)noc2C)c1	87*	-12	10	0.2	0.1	82*
CCn1cc(Br)c(C(=O)Nc2ccc(C(=O)OC(C)C)cc2)n1	14	-4	6	0.3	0.9	75*
CSc1ccccc1NC(=O)c1cc(C)on1	-143	4	-5	0.8	2.4*	18
CC1=C(C#N)C(c2cccnc2)C2=C(CC(c3ccc(Cl)cc3)CC2=O)N1 (stereo unspecified)	73*	8	-8	0.1	0.3	92*
CC(=O)N1CCc2cc(S(=O)(=O)CCC(=O)Nc3ccc4c(c3)OCCO4)ccc21	4	x	x	0.9	1	12
CCOC(=O)c1[nH]c(C)c(C(=O)Nc2ccc(C)c(F)c2)c1C	-6	x	x	1.1	1.1	-12
COc1ccc2c(c1)c(CCN1C(=O)c3ccccc3C1=O)cn2C(=O)c1ccco1	18	4	-4	0.9	0.8	14
CC1(c2ccccc2)CC2CC(c3ccccc3)N1O2 (stereo unspecified)	54*	9	-7	0.1	0.5	92*
COc1ccc2nc(SCC(=O)Nc3c(C)cccc3C)[nH]c2c1	84*	6	-3	0.5	0.2	52*
COc1ccc(CCNC(=O)CSc2nnnn2-c2ccccc2OC)cc1OC	29	-11	11	0.7	0.7	32
COC(=O)c1ccc(CSc2nc3ccc(C)cc3[nH]2)o1	83*	-9	10	0.1	0.2	93*
O=C(c1ccc(Cl)cc1)N1CCN(c2cc(=O)[nH]nc2-c2ccccc2)CC1	2	-9	10	1.1	1	-9
CC(C)(C)SCCNS(=O)(=O)c1ccc(F)cc1	40	-7	7	0.9	0.6	14
O=C(CSc1nc2ccc(Cl)cc2[nH]1)c1ccc2c(c1)OCO2	66*	-17	18	0.7	0.3	26
S=C1NC(c2ccccc2)=NCN1c1ccccc1	65*	-5	5	0.1	0.4	95*
O=C(CS(=O)(=O)Cc1ccccc1)N1CCN(c2cccc(C(F)(F)F)c2)CC1	12	-2	2	0.4	0.9	57*
Cc1cc(Oc2ccc(C#N)cc2)nc(N2CCOCC2)n1	38	-4	7	0.8	0.6	17
Cc1[nH]n(-c2ccccc2)c(=O)c1-c1cccc(Cl)c1	71*	10	-11	0.8	0.3	20
OC(CNc1nc2ccccc2s1)c1ccccc1 (stereo unspecified)	70*	x	x	0.1	0.3	95*
CC(C)(C)N1CC2([N+](=O)[O-])CN(C(C)(C)C)CC([N+](=O)[O-])(C1)C2	6	2	1	0.9	0.9	13
CN(C)c1nccc(Nc2ccccc2)c1C#N	49	-4	7	0.5	0.5	51*
O=C(Nc1nccs1)c1ccc(CSc2nnnn2-c2ccccc2)cc1	92*	5	-5	0.1	0.1	92*
CC(C)NC(=O)c1ccccc1N(Cc1ccccc1)S(C)(=O)=O	17	2	-5	0.7	0.8	29
